# Screening data: PubChem BioAssay, National Center for Advancing Translational Sciences (NCATS)
# KB-V1 MDR tox: qHTS assay for MDR1-selective chemotherapeutics: Primary screen using the drug-selected MDR subline cells KB-V1; AID 1347076, 2019; 400,000 tested, 3.4% active; Potency, µM (top dose mostly 46.1 µM), most hits filed as cytotoxic; KB-V1 MDR cells viability, CellTiter-Glo, 72 h; note: % is set by controls: 0 for no effect and ±100 for the full control effect; nearly all actives have a fitted effect of over 60% in size
#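 KB-V1 MDR subline cells in DMEM (phenol-red free, 10% FBS) exposed to compounds in qHTS concentration series for 72 h at 37 degrees C. Viability read by CellTiter-Glo luminescence; concentration-effect curves fitted after normalization and correction.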
# PINK1 expr mod: A Quantitative High throughput Screen to Identify Chemical Modulators of PINK1 Expression; PINK1 immunofluorescence, high-content cytometry, 24 h; Potency, µM (series often up to 76.6 µM), for inactives: at the highest dose activation (PINK1 increase), actives largely listed as activators; 410,000 tested, 0.2% active; AID 624263, 2012; active = well fitted activation curve with a large enough effect; inconclusive = small, poorly fitted or top-dose-only effect; cell line not stated here; note: % of control where 0% means no effect; nearly all actives have a fitted effect of over 65% in size
#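 Stable cell line, 250 cells/well, 12 h attachment; compounds pinned at 5 concentrations, 24 h; CCCP control. Fixed with nuclear dye, primary antibodies 12 h at 10 degrees C, secondary plus cell stain; laser-scanning cytometer read.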
# PTAP TSG101 blk: qHTS Assay for Iinhibitors of HIV-1 Budding by Blocking the Interaction of PTAP/TSG101; Fluorescence polarization, FITC-PTAP peptide / Tsg101 binding; Potency, µM (top dose mostly 115 µM), for inactives: top-dose activity change, negative = inhibition, hits mostly inhibitors; 340,000 tested, under 10 active; AID 493005, 2010; active = well fitted inhibition curve with a large enough effect in the main read-out, with a control signal flat, not every such curve was filed as active; inconclusive = small, poorly fitted or top-dose-only effect, or effect the other way, or a change in a side signal; inactive = no such curve, though single readings can be large or run the other way; note: % of control where 0% means no effect
# Target sequence (Q99816 whole entry, looked up): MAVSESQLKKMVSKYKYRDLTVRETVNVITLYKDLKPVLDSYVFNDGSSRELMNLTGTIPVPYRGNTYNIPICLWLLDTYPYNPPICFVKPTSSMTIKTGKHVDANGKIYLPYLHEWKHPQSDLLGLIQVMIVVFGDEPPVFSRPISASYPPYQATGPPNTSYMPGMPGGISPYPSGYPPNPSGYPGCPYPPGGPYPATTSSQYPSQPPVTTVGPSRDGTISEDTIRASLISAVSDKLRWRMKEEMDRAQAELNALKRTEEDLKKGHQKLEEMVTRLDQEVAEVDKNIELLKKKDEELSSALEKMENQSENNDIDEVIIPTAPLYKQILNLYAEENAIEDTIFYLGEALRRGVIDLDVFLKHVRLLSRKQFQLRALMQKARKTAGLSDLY
#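 Fluorescence polarization binding of Tsg101 binding domain (10 uM final) to FITC-labeled PTAP peptide (50 nM final) in HEPES pH 7.5 buffer with NaCl, Tween 20, EDTA, TCEP. Compounds added before peptide; binding 20 min at RT.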
# MCF10A rerep: A quantitative high throughput screen for small molecules that induce DNA re-replication in MCF 10a normal breast cells | 350,000 tested, 2.9% active | AID 624296, 2012 | MCF 10A DNA re-replication, Hoechst nuclear intensity, 48 h | Potency, µM (top dose mostly 46.1 µM), without a hit: at the top dose activity, positive = re-replication, usual class: activators; note: % of control where 0% means no effect; nearly all actives have a fitted effect of over 50% in size
# SW480 rerep: A quantitative high throughput screen for small molecules that induce DNA re-replication in SW480 colon adenocarcinoma cells; AID 624297, 2012; 340,000 tested, 1.8% active; Potency, µM (highest dose often 46.1 µM), for the others: at the highest dose re-replication activation, hits mostly activators; SW480 DNA re-replication, Hoechst DNA content imaging, 48 h; note: % of control where 0% means no effect; nearly all actives have a fitted effect of over 55% in size
#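 Quantitative HTS format with DMSO vehicle controls; 48 hr drug incubation at 37 C, then 40 min Hoechst staining and scanning imager measurement at 405 nm excitation.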
# KB-3-1 tox: qHTS assay for MDR1-selective chemotherapeutics: Primary screen using the parental adenocarcinoma cell KB-3-1. KB-3-1 viability, CellTiter-Glo ATP luminescence, 72 h. Potency, µM (series often up to 46.1 µM), most hits filed as cytotoxic. 400,000 tested, 1.4% active; note: % is set by controls: 0 for no effect and ±100 for the full control effect; nearly all actives have a fitted effect of over 60% in size
#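 72 h, 37 °C compound treatment of KB-3-1 parental cells; CellTiter-Glo added, 10 min, luminescence read. Data corrected against DMSO-only plates and normalized before curve fitting.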
# * hit, by the source's call; i = inactive; ? = inconclusive; . = no result given; ! = a repeat was not active; [ ] = remark or other dose. Compounds with a hit are over-represented: about 6.8% of the library has one in this group of screens. Unless noted, calls come from the whole dose curve; as a rule, active = well fitted curve in the direction sought with a large enough effect; inconclusive = small, poorly fitted or top-dose-only effect, or another doubt; inactive = no such curve, though single readings can be large; an effect the other way counts as inactive or inconclusive. Potency is the fitted concentration of half-maximal effect.
SMILES,KB-V1 MDR tox,PINK1 expr mod,PTAP TSG101 blk,MCF10A rerep,SW480 rerep,KB-3-1 tox
CC(C)n1c(O)c(C2c3cc(Cl)ccc3Oc3[nH]c(=O)n(C(C)C)c(=O)c32)c(=O)[nH]c1=O (stereo not drawn),7.31µM*,-0.3%,-1.9%,2.06µM*,?,8.2µM*
COc1cc(=O)n2c(c1C(=O)N(C)Cc1nonc1C)CCN(C(=O)C1C(C)(C)C1(C)C)CC2,.,0.0%,.,.,.,.
O=c1[nH]c2ccccc2n1C1CCN(C(CCc2ccccc2)c2nnnn2-c2ccc3c(c2)OCCO3)CC1 (stereo not drawn),23.1µM*,-1.4%,.,.,.,?
CN1CC[C@@]2(CCCN(C(=O)Oc3ccccc3)C2)C1,.,0.4%,.,.,.,.
Cc1c(C=O)c2ccccc2n1Cc1ccc([N+](=O)[O-])cc1,10.3µM*,0.7%,-4.6%,0.0%,-1.7%,i
Cc1ccccc1-c1nc(CS(=O)CC(=O)N2CCC3(CC2)OCCO3)c(C)o1 (stereo not drawn),13µM*,8.7%[38.3 µM],-1.2%,-2.1%,-0.7%,i
COc1cc2c(cc1O)C(Cc1ccc(O)cc1)NCC2 (stereo not drawn),i,-0.9%,-1.1%,-20.7%,15.4%,?
COc1cccc(OC)c1C1=NCC(=O)Nc2c1oc1ccc(Br)cc21,?,3.6%,-3.1%,?,0.651µM*,i
CCOC(=O)Cn1cc(C(=O)c2ccccc2F)c2ccccc21,i,0.5%,-1.9%,-1.6%,-4.3%,i
CCOC(=O)[C@]12Cc3cc(C)ccc3[C@H]1N(C1CCCCC1)C(=O)c1cc(OC)ccc12,4.11µM*,-0.9%,.,.,.,3.26µM*
COc1cc(O)cc2c1C(=O)OC(C)CCCC(=O)CCC/C=C\2 (stereo not drawn),?,-1.1%,0.0%,0.2%,-7.8%,i
Cc1cc(Cl)ccc1C(=O)C1CCCN(Cc2ccon2)C1 (stereo not drawn),16.4µM*,-1.2%,-4.9%,0.5%,-12.2%,i
O=S(=O)(CCN1CCN(c2ccccn2)CC1)c1ccc(Cl)cc1Cl,i,-1.8%,-3.7%,?,2.8%,i
O=C(Nc1cccc(F)c1)N1CC2(CCNCC2)C1,.,-0.8%,.,.,.,.
COc1cc([C@@H]2c3cc4c(cc3[C@H](O)[C@H]3COC(=O)[C@H]23)OCO4)cc(OC)c1OC,0.259µM*,5.6%,-5.6%,0.0211µM*,0.0231µM*,0.103µM*!
CC(=O)O[C@@]12CO[C@@H]1C[C@H](O)[C@@]1(C)C(=O)[C@H](O)C3=C(C)[C@@H](O)C[C@@](O)([C@@H](OC(=O)c4ccccc4)C12)C3(C)C (stereo partly drawn),i,4.5%,-3.4%,?,?,11.6µM*
c1ccc2c(CN3CCN(C4CCCCC4)CC3)c[nH]c2c1,i,-0.5%,-0.2%,-1.1%,?,i
COC(=O)N1CCC2(CCN(CC(C)C)CC2)CC1,.,-0.6%,.,.,.,.
CCCCCc1cc(O)c2c(c1)OC(C)(C)C1CC=C(C)CC21 (stereo not drawn),.,.,.,7.5µM*,?,.
CCCCn1nnnc1C(CCSC)N1CCC(n2c(=O)[nH]c3ccccc32)CC1 (stereo not drawn),?,-1.4%,.,.,.,i
CC1=CC2OC3CC4OC(=O)C=CC=CC(=O)OCCC(C)C(O)C(=O)OCC2(CC1O)C4(C)C31CO1 (stereo not drawn),0.517µM*,1.1%,0.4%,15.9%,?,0.146µM*
CCOC(=O)C(NC(=O)C(Cc1ccc(N(CCCl)CCCl)cc1)NC(C)=O)C(C)C (stereo not drawn),i,-0.3%,0.2%,-3.6%,-3.3%,i
C[C@H]1CN([C@@H](C)CO)C(=O)c2cc(NC(=O)Nc3cccc4ccccc34)ccc2O[C@@H]1CN(C)Cc1ccc(-c2ccccc2)cc1,?,0.4%,0.1%,-28.4%,57.3%,i
CC(=O)OC(C)(C)/C=C/C(=O)C(C)(O)C1[C@H](O)C[C@@]2(C)C3CC=C4C(CC[C@@H](O)C4(C)C)[C@]3(CO)C(=O)C[C@]12C (stereo partly drawn),3.66µM*,-1.2%,0.1%,?,?,?
CCCC(=O)Nc1cc(C(=O)N2CCC3(CC2)OCCO3)ccc1S(=O)(=O)c1ccc(C)cc1,10.3µM*,-4.0%[38.3 µM],0.0%,-3.1%,-3.1%,i
SMILES,KB-V1 MDR tox,PINK1 expr mod,PTAP TSG101 blk,MCF10A rerep,SW480 rerep,KB-3-1 tox
NC(N)=N/N=C/c1cn(-c2ccccc2)nc1-c1cccs1,?,-2.5%,-5.4%,7.31µM*,-18.5%,i
CC1CCC(C(C)C)C(OC(=O)c2ccccc2N)C1 (stereo not drawn),.,.,.,18.8µM*,-3.5%,.
N#Cc1cccc(NC(=O)N2CC[C@@]3(CCCN(C(=O)Oc4ccccc4)C3)C2)c1,.,0.1%,.,.,.,.
CCOc1ccc2c3c1O[C@H]1[C@@H](O)C=C[C@H]4[C@@H](C2)N(C)CC[C@@]341,.,.,.,-1.3%,-0.3%,.
CN(C)C(=O)Oc1ccc([N+](=O)[O-])cc1,i,0.3%,-2.1%,-0.7%,-23.4%,?
CCC(C)C(=O)c1c(O)c(C)c2oc3c(C)c(O)c(C(=O)C(C)CC)c(O)c3c2c1O (stereo not drawn),.,15.8µM*,.,.,.,.
CCn1nc(-c2cccs2)nc2c(=O)n(C)c(=O)nc1-2,?,-1.5%,4.7%,0.731µM*,?,?
N#CC(C#N)=NNc1ccc([N+](=O)[O-])cc1,i,?,8.7%,18.4µM*,?,i
Cc1cc(/C=C/c2ccnc3ccccc23)ccc1N(CCCl)CCCl,i,1.2%,.,.,.,?
CCn1c(O)c(C(=O)CC2NCCc3ccccc32)c(=O)n(CC)c1=S (stereo not drawn),i,1.9%,10.7%,20.6µM*,1.6%,i
C=CCN(C1=NCCN1)c1c(Cl)cccc1Cl,.,.,.,0.0%,-1.0%,.
